Measurements as given in PubChem BioAssay (NCATS).
Results filed as inconclusive are left out. Where a call stands in place of a potency, no number is given. Activity calls are given as the source filed them. The call rests on the fitted dose curve; in most records, active means well fitted curve in the direction sought with a large enough effect; inconclusive means small, poorly fitted or top-dose-only effect, or another doubt; inactive means no such curve, though single readings can be large; an effect the other way counts as inactive or inconclusive.

Tested on: not listed separately
Experiment: Quantitative high throughput screen for delayed death inhibitors of the malarial parasite plastid, 96 hour incubation (AID 488745); further: nearly all actives have a fitted effect of over 70% in size; further: potency means the concentration at half of the fitted maximal effect
Conditions: Plasmodium falciparum growth; series mostly up to 28.7 µM
In short: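 Two-generation (96 h) exposure of luciferase-reporter P. falciparum in erythrocytes, 2% hematocrit, 0.1% parasitemia final, 37 C, 5% CO2, RPMI 1640 with 0.5% Albumax. Growth inhibition scored by reduced luminescence.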

Structure (SMILES) | Potency
CO/N=C(\C(=O)N[C@@H]1C(=O)N2C(C(=O)O)=C(COC(C)=O)CS[C@H]12)c1csc(N)n1 (stereo in doubt) | inactive
OCC1O[C@H](O)C(Cl)C(O)C1O (stereo partly drawn) | inactive
O=C(O)c1cc([N+](=O)[O-])ccc1NCCCc1ccccc1 | inactive
Oc1ccccc1O | inactive
NCCNC(=O)c1ncsc1-c1cccc(F)c1 | inactive
Cn1cc(C2=C(c3ccc(Cl)cc3Cl)C(=O)NC2=O)c2ccccc21 | inactive
CN[C@H](CC(C)C)C(=O)N[C@H]1C(=O)N[C@@H](CC(N)=O)C(=O)N[C@H]2C(=O)N[C@H]3C(=O)N[C@H](C(=O)N[C@H](C(=O)O)c4cc(O)cc(O)c4-c4cc3ccc4O)[C@H](O)c3ccc(c(Cl)c3)Oc3cc2cc(c3O[C@@H]2O[C@H](CO)[C@@H](O)[C@H](O)[C@H]2O[C@H]2C[C@](C)(N)[C@H](O)[C@H](C)O2)Oc2ccc(cc2Cl)[C@H]1O | inactive
CC1(C)CCC=[N+]1[O-] | inactive
O=C1NC(O)=NC1(c1ccccc1)c1ccccc1 | inactive
Cc1cc(NC(=O)Nc2ccc3c(ccn3C)c2)sn1 | inactive
CCCCCCCCCCCCCCCCCCNC(=O)OCC(COP(=O)([O-])OCC[n+]1ccsc1)OC (stereo not drawn) | inactive
COc1cc(OC)c(/C=C2/C(=O)Nc3ccccc32)c(OC)c1 | inactive
O=S(=O)(c1cccc2c(I)cccc12)N1CCCNCC1 | inactive
C=CC(N)CCC(=O)O (stereo not drawn) | inactive
O=c1[nH]c2ccccc2n1CCCN1CCN(C(c2ccccc2)c2ccccc2)CC1 | inactive
CC(C)Cc1ccc([C@H](C)C(=O)O)cc1 | inactive
CC[C@@H](C)[C@H]1O[C@]2(CC[C@@H]1C)C[C@@H]1C[C@@H](C/C=C(\C)[C@@H](O[C@H]3C[C@H](OC)[C@@H](O[C@H]4C[C@H](OC)[C@@H](O)[C@H](C)O4)[C@H](C)O3)[C@@H](C)/C=C/C=C3\CO[C@@H]4[C@H](O)C(C)=C[C@@H](C(=O)O1)[C@]34O)O2 | 117 nM (active)
Fc1ccc(C(OCCCc2cnc[nH]2)c2ccc(F)cc2)cc1 | 2620 nM (active)
C=C/C(C)=C/[C@@]1(C)SC(=O)C(C)=C1O | inactive
N.N.O=C(O)C1(C(=O)O)CCC1.[Pt] | inactive

Tested on: not listed separately
Experiment: Quantitative high throughput screen for delayed death inhibitors of the malarial parasite plastid, 48 hour incubation (AID 488752); further: nearly all actives have a fitted effect of over 65% in size
Conditions: Plasmodium falciparum growth; series mostly up to 28.7 µM
In short: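 Cultures: infected erythrocytes at final 2% hematocrit and 0.1% parasitemia in Albumax-supplemented RPMI. Parasites express integrated firefly luciferase. Incubation with compound lasts 48 h before luminescent detection of remaining reporter activity.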

Structure (SMILES) | Potency
CO/N=C(\C(=O)N[C@@H]1C(=O)N2C(C(=O)O)=C(COC(C)=O)CS[C@H]12)c1csc(N)n1 (stereo in doubt) | inactive
NCCNC(=O)c1ncsc1-c1cccc(F)c1 | inactive
Nc1ccn([C@@H]2O[C@H](CO)[C@@H](O)[C@@H]2O)c(=O)n1 | inactive
O=C1NC(O)=NC1(c1ccccc1)c1ccccc1 | inactive
CCCCCCCCCCCCCCCCCCNC(=O)OCC(COP(=O)([O-])OCC[n+]1ccsc1)OC (stereo not drawn) | inactive
COc1cc(OC)c(/C=C2/C(=O)Nc3ccccc32)c(OC)c1 | inactive
O=S(=O)(c1cccc2c(I)cccc12)N1CCCNCC1 | inactive
CC(C)Cc1ccc([C@H](C)C(=O)O)cc1 | inactive
C=C/C(C)=C/[C@@]1(C)SC(=O)C(C)=C1O | inactive

Molecular target: Thioredoxin reductase 1, cytoplasmic (Rattus norvegicus) (UniProt O89049)
Experiment: qHTS Assay for Substrates of Mammalian Selenoprotein Thioredoxin Reductase 1 (TrxR1) (AID 488772);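 further: a drop in NADPH fluorescence below the no-compound background marks a TrxR1 substrate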
Conditions: purified TrxR1, NADPH consumption substrate assay; series mostly up to 57.1 µM
In short: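 In this dual-purpose format, potential substrates are identified from the first fluorescence read after selenite addition, not from the 8-minute delta. Rat enzyme is preincubated with NADPH and then with compound at ~22 deg C.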

Sequence of Thioredoxin reductase 1, cytoplasmic (Rattus norvegicus) (O89049 whole entry, looked up): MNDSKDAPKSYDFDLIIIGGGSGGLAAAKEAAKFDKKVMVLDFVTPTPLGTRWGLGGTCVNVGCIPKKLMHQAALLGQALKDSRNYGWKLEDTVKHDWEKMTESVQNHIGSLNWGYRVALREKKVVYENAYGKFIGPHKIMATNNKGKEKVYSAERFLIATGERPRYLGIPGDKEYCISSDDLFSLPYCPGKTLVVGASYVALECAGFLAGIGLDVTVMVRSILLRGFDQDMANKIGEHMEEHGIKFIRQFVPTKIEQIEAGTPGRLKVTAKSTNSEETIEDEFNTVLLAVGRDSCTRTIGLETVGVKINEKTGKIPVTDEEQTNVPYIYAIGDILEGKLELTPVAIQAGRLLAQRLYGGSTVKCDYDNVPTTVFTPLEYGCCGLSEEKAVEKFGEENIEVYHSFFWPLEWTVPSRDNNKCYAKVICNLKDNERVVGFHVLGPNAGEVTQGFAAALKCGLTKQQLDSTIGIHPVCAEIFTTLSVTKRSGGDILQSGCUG

Structure (SMILES) | Potency
OCC1O[C@H](O)C(Cl)C(O)C1O (stereo partly drawn) | inactive
CO/S(=N\S(=O)(=O)c1ccc(Cl)cc1)c1ccc([N+](=O)[O-])cc1 (stereo not drawn) | inactive
NCC1OC(O[C@H]2[C@H](O)[C@@H](OC3C(O)C(N)CC(N)C3OC3OC(CO)C(O)C(O)C3N)O[C@@H]2CO)C(N)C(O)C1O (stereo partly drawn) | inactive
O=C(O)c1cc([N+](=O)[O-])ccc1NCCCc1ccccc1 | inactive
NCCNC(=O)c1ncsc1-c1cccc(F)c1 | inactive
Cn1cc(C2=C(c3ccc(Cl)cc3Cl)C(=O)NC2=O)c2ccccc21 | inactive
CC1(C)CCC=[N+]1[O-] | inactive
CCNC(=O)[C@H]1O[C@@H](n2cnc3c(N)nc(NCCc4ccc(CCC(=O)O)cc4)nc32)[C@H](O)[C@@H]1O | inactive
Nc1ncnc2c1ncn2[C@@H]1O[C@H](COP(=O)(O)OP(=O)(O)OP(=O)(O)OP(=O)(O)OC[C@@H]2O[C@H](n3cnc4c(N)ncnc43)[C@@H](O)[C@H]2O)[C@@H](O)[C@H]1O | inactive
O=C1NC(=O)/C(=C/c2ccc3nccnc3c2)S1 | inactive
CCCCCCCCCCCCCCCCCCNC(=O)OCC(COP(=O)([O-])OCC[n+]1ccsc1)OC (stereo not drawn) | inactive
COc1cc(OC)c(/C=C2/C(=O)Nc3ccccc32)c(OC)c1 | inactive
O=S(=O)(c1cccc2c(I)cccc12)N1CCCNCC1 | inactive
CNc1ncnc2c1ncn2[C@@H]1O[C@H](CO)[C@@H](O)[C@H]1O | inactive
C=CC(N)CCC(=O)O (stereo not drawn) | inactive
CC(C)Cc1ccc([C@H](C)C(=O)O)cc1 | inactive
Cc1cc2c(cc1Cl)N(C(=O)Nc1ccc(Oc3cccnc3C)nc1)CC2 | inactive
Fc1ccc(C(OCCCc2cnc[nH]2)c2ccc(F)cc2)cc1 | inactive
COc1ccc(/C=C/C(=O)Nc2ccccc2C(=O)O)cc1OC | inactive
